# ChEMBL document CHEMBL1961873, “Compounds: GSK PKIS; Assays: Nanosyn kinase panel” (2012)
# What was measured:
# [1] = molecular target: Sphingosine kinase 1 (Homo sapiens) (UniProt Q9NYA1); conditions: at 1 µM;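 also: mean SPHK1 inhibition value reported from the GSK PKIS kinase panel screen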
# [2] = molecular target: T1, Sphingosine kinase 2 (Homo sapiens) (UniProt Q9NRA0); conditions: at 0.1 µM
# T1 sequence (whole entry): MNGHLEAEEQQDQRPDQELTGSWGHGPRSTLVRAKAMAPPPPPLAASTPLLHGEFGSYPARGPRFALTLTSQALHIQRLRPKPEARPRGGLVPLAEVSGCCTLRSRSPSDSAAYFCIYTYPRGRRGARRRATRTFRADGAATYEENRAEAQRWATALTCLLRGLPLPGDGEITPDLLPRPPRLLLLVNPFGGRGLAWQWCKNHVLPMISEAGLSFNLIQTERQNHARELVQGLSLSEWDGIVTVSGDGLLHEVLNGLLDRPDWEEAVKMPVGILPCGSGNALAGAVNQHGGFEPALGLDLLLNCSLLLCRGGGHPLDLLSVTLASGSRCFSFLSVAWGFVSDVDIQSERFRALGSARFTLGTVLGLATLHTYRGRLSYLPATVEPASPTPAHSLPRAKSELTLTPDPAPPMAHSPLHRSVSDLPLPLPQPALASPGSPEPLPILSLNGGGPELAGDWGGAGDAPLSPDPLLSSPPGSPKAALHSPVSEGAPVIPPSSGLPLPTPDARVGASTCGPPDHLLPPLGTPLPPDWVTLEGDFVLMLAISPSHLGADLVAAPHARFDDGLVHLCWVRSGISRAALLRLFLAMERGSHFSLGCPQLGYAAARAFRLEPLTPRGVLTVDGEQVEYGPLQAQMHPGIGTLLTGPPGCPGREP
# [3] = molecular target: T1, Sphingosine kinase 2 (Homo sapiens); conditions: at 1 µM
# [4] = molecular target: Casein kinase II subunit alpha (Homo sapiens) (UniProt P68400); conditions: at 0.1 µM
# [5] = molecular target: Casein kinase II subunit alpha (Homo sapiens) (UniProt P68400); conditions: at 1 µM
# [6] = molecular target: T2, Inhibitor of nuclear factor kappa-B kinase subunit alpha (Homo sapiens) (UniProt O15111); conditions: at 0.1 µM
# T2 sequence (whole entry): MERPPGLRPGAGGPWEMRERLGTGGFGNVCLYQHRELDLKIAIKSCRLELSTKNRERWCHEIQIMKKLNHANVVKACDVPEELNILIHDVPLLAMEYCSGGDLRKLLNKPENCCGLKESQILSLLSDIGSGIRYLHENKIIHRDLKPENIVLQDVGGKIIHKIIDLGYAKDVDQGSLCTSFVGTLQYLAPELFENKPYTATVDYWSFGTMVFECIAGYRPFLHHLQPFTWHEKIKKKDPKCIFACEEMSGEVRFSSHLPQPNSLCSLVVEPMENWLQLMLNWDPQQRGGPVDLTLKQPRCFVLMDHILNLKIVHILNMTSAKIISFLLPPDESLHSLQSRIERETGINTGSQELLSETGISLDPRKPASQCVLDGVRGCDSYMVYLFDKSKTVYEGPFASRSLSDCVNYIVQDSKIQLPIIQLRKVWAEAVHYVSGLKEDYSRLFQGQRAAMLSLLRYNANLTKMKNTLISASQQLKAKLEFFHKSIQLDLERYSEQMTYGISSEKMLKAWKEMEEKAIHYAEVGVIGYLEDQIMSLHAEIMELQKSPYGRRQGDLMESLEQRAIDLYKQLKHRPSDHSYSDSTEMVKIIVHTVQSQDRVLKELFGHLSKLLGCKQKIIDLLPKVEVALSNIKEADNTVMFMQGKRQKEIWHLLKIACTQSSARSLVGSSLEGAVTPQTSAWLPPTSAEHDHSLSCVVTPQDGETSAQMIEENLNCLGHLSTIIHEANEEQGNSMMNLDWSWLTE
# [7] = molecular target: T2, Inhibitor of nuclear factor kappa-B kinase subunit alpha (Homo sapiens); conditions: at 1 µM
# [8] = molecular target: T3, Inhibitor of nuclear factor kappa-B kinase subunit beta (Homo sapiens) (UniProt O14920); conditions: at 0.1 µM
# T3 sequence (whole entry): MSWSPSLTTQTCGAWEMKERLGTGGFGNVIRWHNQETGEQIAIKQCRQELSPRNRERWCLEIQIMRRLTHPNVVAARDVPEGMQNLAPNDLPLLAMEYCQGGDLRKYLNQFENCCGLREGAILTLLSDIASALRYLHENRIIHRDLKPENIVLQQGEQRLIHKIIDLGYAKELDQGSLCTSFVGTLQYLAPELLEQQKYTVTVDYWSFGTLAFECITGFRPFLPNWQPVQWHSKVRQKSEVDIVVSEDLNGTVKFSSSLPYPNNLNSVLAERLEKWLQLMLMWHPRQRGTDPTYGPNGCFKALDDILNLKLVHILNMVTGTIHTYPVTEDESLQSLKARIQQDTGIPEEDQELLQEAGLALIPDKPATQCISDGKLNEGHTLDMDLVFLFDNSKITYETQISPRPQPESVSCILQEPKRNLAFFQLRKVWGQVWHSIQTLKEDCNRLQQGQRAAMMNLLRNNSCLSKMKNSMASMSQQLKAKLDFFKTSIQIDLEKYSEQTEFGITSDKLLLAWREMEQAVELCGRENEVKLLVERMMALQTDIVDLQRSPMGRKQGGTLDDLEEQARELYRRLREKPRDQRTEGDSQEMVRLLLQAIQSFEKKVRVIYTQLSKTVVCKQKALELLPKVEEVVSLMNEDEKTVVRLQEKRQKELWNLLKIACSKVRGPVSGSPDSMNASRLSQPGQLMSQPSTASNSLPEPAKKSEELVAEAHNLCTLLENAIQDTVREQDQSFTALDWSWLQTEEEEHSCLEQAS
# [9] = molecular target: T3, Inhibitor of nuclear factor kappa-B kinase subunit beta (Homo sapiens); conditions: at 1 µM
# [10] = molecular target: T4, Inhibitor of nuclear factor kappa-B kinase subunit epsilon (Homo sapiens) (UniProt Q14164); conditions: at 0.1 µM
# T4 sequence (whole entry): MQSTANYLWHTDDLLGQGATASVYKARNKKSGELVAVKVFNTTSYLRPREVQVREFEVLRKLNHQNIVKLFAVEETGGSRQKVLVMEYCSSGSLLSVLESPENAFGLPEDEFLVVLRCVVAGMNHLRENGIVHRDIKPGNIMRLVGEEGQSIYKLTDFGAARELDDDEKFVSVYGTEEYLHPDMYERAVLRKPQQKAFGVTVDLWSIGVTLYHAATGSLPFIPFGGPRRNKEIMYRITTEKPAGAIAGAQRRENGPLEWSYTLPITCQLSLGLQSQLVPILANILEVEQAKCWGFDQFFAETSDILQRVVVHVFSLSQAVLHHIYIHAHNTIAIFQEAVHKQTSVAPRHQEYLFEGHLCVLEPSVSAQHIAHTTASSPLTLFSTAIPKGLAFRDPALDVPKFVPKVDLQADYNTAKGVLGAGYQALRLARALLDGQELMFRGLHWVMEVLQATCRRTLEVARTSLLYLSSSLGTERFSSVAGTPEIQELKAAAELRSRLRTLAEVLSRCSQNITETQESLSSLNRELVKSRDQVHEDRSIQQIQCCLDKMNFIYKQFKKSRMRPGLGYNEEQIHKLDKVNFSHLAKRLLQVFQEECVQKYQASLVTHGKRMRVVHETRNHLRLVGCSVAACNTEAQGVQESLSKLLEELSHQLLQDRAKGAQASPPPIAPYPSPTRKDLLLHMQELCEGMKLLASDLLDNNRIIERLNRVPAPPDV
# [11] = molecular target: T4, Inhibitor of nuclear factor kappa-B kinase subunit epsilon (Homo sapiens); conditions: at 1 µM
# [12] = molecular target: T5, Serine/threonine-protein kinase Nek1 (Homo sapiens) (UniProt Q96PY6); conditions: at 0.1 µM
# T5 sequence (whole entry): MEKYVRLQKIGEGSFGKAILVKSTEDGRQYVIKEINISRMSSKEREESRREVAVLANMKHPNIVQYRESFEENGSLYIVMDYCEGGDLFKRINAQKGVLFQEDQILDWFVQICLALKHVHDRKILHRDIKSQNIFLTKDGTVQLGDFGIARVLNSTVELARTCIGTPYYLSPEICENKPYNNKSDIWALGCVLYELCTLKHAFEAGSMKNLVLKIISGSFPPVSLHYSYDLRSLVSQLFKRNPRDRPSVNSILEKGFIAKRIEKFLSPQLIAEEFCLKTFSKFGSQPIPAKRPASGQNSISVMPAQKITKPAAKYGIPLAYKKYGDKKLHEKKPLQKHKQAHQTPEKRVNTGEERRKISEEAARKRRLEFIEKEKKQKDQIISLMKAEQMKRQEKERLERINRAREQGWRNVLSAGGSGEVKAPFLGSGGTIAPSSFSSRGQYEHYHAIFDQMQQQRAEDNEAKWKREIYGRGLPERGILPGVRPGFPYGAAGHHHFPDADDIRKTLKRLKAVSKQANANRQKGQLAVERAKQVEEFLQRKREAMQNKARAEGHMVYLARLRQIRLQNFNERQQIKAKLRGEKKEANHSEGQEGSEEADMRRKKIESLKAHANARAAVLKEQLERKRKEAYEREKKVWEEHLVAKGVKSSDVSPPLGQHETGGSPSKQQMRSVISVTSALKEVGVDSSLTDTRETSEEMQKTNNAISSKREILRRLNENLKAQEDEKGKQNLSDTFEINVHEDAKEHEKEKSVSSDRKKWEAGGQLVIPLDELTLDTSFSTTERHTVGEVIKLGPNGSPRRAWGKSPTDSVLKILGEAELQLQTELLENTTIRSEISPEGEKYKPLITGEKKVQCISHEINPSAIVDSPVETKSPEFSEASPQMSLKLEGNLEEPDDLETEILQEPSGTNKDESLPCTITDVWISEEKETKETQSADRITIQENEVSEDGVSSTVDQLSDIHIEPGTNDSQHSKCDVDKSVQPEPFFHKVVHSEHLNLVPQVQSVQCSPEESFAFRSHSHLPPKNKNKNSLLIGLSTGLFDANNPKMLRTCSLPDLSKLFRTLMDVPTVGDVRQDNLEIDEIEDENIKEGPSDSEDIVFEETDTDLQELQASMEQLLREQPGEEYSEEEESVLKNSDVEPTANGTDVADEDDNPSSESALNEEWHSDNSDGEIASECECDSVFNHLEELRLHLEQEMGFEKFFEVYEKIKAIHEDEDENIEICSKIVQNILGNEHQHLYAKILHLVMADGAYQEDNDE
# [13] = molecular target: T5, Serine/threonine-protein kinase Nek1 (Homo sapiens); conditions: at 1 µM
# [14] = molecular target: T6, Serine/threonine-protein kinase Nek2 (Homo sapiens) (UniProt P51955); conditions: at 0.1 µM
# T6 sequence (whole entry): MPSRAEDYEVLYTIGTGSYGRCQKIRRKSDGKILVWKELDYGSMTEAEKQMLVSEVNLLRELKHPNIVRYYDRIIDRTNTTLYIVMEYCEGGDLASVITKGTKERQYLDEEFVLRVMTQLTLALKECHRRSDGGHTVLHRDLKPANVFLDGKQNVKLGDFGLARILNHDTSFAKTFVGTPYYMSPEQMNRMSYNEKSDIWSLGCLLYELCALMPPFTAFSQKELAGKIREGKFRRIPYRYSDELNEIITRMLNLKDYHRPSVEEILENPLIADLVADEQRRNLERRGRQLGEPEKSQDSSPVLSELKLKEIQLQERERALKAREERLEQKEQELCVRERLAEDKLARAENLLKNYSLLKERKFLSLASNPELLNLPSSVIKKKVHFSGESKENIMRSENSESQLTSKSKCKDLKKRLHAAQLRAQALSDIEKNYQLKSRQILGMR
# [15] = molecular target: T6, Serine/threonine-protein kinase Nek2 (Homo sapiens); conditions: at 1 µM
# [16] = molecular target: Serine/threonine-protein kinase Nek6 (Homo sapiens) (UniProt Q9HC98); conditions: at 0.1 µM
# [17] = molecular target: Serine/threonine-protein kinase Nek6 (Homo sapiens) (UniProt Q9HC98); conditions: at 1 µM
# [18] = molecular target: Serine/threonine-protein kinase Nek7 (Homo sapiens) (UniProt Q8TDX7); conditions: at 0.1 µM
# [19] = molecular target: Serine/threonine-protein kinase Nek7 (Homo sapiens) (UniProt Q8TDX7); conditions: at 1 µM
# [20] = molecular target: T7, Serine/threonine-protein kinase Nek9 (Homo sapiens) (UniProt Q8TD19); conditions: at 0.1 µM;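 also: reported value is the mean percent inhibition of NEK9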
# T7 sequence (whole entry): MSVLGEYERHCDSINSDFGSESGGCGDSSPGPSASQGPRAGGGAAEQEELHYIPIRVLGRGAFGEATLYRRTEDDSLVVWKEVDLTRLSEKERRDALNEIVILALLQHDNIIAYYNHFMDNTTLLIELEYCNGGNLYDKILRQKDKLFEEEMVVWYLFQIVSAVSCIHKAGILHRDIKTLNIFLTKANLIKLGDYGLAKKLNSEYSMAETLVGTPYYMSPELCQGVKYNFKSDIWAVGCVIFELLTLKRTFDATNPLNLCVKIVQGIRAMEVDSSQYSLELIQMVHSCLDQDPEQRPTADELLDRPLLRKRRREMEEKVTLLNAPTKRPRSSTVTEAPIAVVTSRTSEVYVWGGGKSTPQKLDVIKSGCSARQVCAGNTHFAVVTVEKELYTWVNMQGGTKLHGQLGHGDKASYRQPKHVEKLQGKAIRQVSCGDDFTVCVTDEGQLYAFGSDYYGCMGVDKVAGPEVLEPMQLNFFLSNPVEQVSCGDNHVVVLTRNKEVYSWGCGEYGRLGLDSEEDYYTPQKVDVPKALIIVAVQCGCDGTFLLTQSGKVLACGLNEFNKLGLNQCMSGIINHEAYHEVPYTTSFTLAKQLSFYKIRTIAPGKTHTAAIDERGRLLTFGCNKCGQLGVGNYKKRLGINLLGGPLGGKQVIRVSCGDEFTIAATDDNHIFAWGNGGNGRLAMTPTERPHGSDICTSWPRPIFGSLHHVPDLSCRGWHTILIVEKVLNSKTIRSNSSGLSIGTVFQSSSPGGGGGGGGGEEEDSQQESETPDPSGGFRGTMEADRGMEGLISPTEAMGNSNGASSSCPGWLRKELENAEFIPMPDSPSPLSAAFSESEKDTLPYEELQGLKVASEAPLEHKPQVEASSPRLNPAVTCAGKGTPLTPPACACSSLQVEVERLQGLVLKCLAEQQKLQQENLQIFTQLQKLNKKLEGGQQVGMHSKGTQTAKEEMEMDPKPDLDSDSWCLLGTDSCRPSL
# Sequence of Serine/threonine-protein kinase Nek6 (Homo sapiens) (Q9HC98 whole entry): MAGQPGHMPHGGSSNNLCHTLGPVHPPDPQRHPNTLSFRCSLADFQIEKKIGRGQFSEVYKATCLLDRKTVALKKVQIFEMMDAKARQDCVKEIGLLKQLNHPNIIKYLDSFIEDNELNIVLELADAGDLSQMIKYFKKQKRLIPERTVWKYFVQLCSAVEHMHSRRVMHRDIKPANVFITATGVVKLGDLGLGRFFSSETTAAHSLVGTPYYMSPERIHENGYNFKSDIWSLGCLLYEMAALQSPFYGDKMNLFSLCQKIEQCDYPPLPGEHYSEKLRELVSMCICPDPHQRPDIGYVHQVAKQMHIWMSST
# Sequence of Serine/threonine-protein kinase Nek7 (Homo sapiens) (Q8TDX7 whole entry, looked up): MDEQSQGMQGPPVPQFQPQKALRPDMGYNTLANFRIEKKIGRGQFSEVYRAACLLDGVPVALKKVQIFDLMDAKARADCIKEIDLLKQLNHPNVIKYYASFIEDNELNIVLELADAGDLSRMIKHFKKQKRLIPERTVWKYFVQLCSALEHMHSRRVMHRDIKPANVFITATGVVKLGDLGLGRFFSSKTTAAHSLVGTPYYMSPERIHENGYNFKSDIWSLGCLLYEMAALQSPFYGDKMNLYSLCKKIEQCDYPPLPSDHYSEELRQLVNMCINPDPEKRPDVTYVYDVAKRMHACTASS
# Sequence of Casein kinase II subunit alpha (Homo sapiens) (P68400 whole entry, looked up): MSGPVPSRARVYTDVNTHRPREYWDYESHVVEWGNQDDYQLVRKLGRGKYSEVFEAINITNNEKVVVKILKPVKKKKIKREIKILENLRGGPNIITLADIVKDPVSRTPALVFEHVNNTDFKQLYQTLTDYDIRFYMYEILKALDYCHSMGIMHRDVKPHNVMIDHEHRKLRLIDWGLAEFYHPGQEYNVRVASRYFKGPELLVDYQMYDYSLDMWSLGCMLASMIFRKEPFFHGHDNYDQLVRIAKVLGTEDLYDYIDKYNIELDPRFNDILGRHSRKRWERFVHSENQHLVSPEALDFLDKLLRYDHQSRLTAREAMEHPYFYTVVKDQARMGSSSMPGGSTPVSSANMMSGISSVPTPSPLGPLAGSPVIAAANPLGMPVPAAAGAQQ
# Sequence of Sphingosine kinase 1 (Homo sapiens) (Q9NYA1 whole entry): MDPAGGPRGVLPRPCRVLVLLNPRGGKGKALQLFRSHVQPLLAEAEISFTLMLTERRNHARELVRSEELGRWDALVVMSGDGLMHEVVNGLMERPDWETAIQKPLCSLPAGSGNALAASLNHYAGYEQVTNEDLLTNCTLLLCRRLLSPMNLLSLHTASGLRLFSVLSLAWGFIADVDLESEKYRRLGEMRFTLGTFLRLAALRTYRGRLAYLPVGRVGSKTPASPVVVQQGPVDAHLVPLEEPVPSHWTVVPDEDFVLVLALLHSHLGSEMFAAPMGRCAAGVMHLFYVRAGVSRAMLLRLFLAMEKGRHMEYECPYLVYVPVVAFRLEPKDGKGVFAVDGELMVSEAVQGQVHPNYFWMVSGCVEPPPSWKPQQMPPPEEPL
compound,measurement,setting,value
COc1cc2ncn(-c3cc(OCc4ccccc4C(F)(F)F)c(C(N)=O)s3)c2cc1OC,inhibition,[1],-5.26%
same,inhibition,[2],0.75%
same,inhibition,[3],-2%
same,inhibition,[4],7.47%
same,inhibition,[5],8.83%
same,inhibition,[6],9.42%
same,inhibition,[7],3.6%
same,inhibition,[8],5.69%
same,inhibition,[9],5.75%
same,inhibition,[10],6.51%
same,inhibition,[11],5.84%
same,inhibition,[12],3.95%
same,inhibition,[13],19.1%
same,inhibition,[14],6.41%
same,inhibition,[15],17.1%
same,inhibition,[16],0.15%
same,inhibition,[17],2.1%
same,inhibition,[18],3.29%
same,inhibition,[19],5.2%
same,inhibition,[20],16.7%
